ATXN2 expr inh: Primary qHTS for Inhibitors of ATXN expression; HEK-293 ATXN2-luciferase reporter, luminescence, 24 h; Potency, µM (highest dose often 57 µM), usual class: inhibitors; hit rate 0.72% among 360,000; further: nearly all actives have a fitted effect of over 55% in size
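ATXN2-luciferase reporter cells (luciferase flanked by upstream and downstream ATXN2 gene portions) were treated 24 h at 37 °C with compounds at up to 57 uM. SteadyGlo luminescence gave expression; GF-AFC fluorescence gave viability.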
A549 tox-1: Nrf2 qHTS screen for inhibitors: counterscreen for cytotoxicity. A549 ARE-Fluc cells, CellTiter-Fluor viability, 18-24 h. Potency, µM (series often up to 46 µM), actives largely listed as inhibitors. hit rate 0.16% among 390,000. AID 504648, 2011
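A549 ARE_Fluc cells in 5% FBS OPTI-MEM were exposed to compounds in concentration-response for 18-24 h at 37 deg C. Viability was read by CellTiter-Fluor fluorescence (Ex 405/Em 525) after 30 min, before the luciferase read.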
Nrf2 block: Nrf2 qHTS screen for inhibitors. A549 ARE-Fluc reporter, luciferase luminescence, 18-24 h. Potency, µM (highest dose often 46 µM), usual class: inhibitors. hit rate 2.1% among 360,000; further: nearly all actives have a fitted effect of over 60% in size
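Nrf2 activity is the BugLite luminescence, read 15 min after reagent at room temperature, following CellTiter-Fluor cytotoxicity readout (30 min, 37C). Compound titrations were applied for 18-24 h to 5000 A549 ARE_Fluc cells/well in 5% FBS OPTI-MEM.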
TGFb inhibitor: qHTS for Inhibitors of TGF-b | HepG2 CAGA-GFP TGF-b/SMAD3 reporter, GFP fluorescence, 18 h; TGF-beta stimulated, 500 pg/mL final | Potency, µM (top dose mostly 46.1 µM), most hits filed as inhibitors | hit rate 1.2% among 410,000; further: nearly all actives have a fitted effect of over 65% in size
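Cell-based qHTS in HEPG2 carrying a CAGA-GFP Smad reporter; compounds added before 500 pg/mL final TGF-beta, 18 h incubation at 37 degrees C, GFP fluorescence quantified per cell by imaging cytometry.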
HepG2 tox: qHTS for Inhibitors of TGF-b: Cytotox Counterscreen; Potency, µM (doses to about 46.1 µM), actives largely listed as cytotoxic; hit rate 0.76% among 410,000; HepG2 CAGA-GFP viability, ATP luminescence, 18 h
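HepG2 CAGA-GFP cells (1000/well, DMEM with 1% FBS) received compound, then TGF-beta at 500 pg/mL final, and were incubated 18 hours at 37 degrees C. Viability was read by CellTiter-Glo luminescence. Media-only wells were set as complete cell-killing and DMSO as no toxicity.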
S2 tox: Viability Counterscreen for Primary qHTS for Inhibitors of ATXN expression | S2 cells (HEK-293 line with an ATXN2-luciferase reporter) viability, CellTiter-Fluor protease fluorescence, 24 h | Potency, µM (series often up to 56.7 µM), usual class: cytotoxic | hit rate 0.49% among 400,000; further: nearly all actives have a fitted effect of over 40% in size
FLuc enzyme inh: Nrf2 qHTS screen for inhibitors: Purified Fluc Biochemical Counterscreen for Hit Validation. AID 720522, 2013. shares compounds with Nrf2 block. hit rate 4% among 1,400. purified firefly luciferase, luminescence inhibition. Potency, µM (top dose mostly 57.5 µM), actives largely listed as inhibitors; further: nearly all actives have a fitted effect of over 65% in size
Target sequence (P08659 whole entry, looked up): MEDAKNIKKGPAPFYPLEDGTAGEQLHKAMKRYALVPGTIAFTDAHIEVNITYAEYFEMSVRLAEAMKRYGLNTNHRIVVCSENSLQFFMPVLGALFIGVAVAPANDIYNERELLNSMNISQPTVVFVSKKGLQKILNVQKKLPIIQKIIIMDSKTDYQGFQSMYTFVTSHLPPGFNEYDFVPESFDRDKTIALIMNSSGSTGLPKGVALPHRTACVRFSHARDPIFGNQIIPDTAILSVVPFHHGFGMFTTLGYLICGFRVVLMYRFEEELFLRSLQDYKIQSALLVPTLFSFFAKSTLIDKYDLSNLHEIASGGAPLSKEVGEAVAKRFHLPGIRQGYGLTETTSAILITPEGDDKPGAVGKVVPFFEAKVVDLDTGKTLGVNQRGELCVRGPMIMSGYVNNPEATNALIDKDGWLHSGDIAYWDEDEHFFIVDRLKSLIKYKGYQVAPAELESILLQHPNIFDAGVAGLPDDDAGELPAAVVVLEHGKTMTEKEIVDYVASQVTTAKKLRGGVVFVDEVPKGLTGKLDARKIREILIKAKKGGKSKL
A549 tox-2: Nrf2 qHTS screen for inhibitors: A549 ARE-Fluc Cytotoxicity Counterscreen for Hit Validation | shares compounds with Nrf2 block | A549 ARE-Fluc cells, cytotoxicity counterscreen | Potency, µM (top dose mostly 46.1 µM), most hits filed as inhibitors | hit rate 2% among 1,400 | AID 720523, 2013;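 further: cells exposed to compounds for 18 to 24 hours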
Nrf2 ARE inh: Nrf2 qHTS screen for inhibitors: Nrf2 A549 ARE-Fluc Confirmation Assay for Hit Validation. shares compounds with Nrf2 block. hit rate 74% among 1,400. AID 720524, 2013. A549 ARE-firefly luciferase reporter, luminescence. Potency, µM (highest dose often 46.1 µM), actives largely listed as inhibitors; further: nearly all actives have a fitted effect of over 65% in size
Hits are given with their value. A selection: hits, their analogues and other compounds. The true share with any hit is near 3.8%. The call rests on the fitted dose curve; in most records, active means well fitted curve in the direction sought with a large enough effect; inconclusive means small, poorly fitted or top-dose-only effect, or another doubt; inactive means no such curve, though single readings can be large; an effect the other way counts as inactive or inconclusive.

What do the screens show for `COc1cc([N+](=O)[O-])cc([N+](=O)[O-])c1N`?
TGFb inhibitor: inactive; HepG2 tox: inactive

How did NC1CC1c1ccccc1 (stereo unspecified) do in these assays?
ATXN2 expr inh: inactive

How did COc1cc2nc(N(C)C)c(CNCCc3c[nH]c4ccccc34)cc2c(OC)c1OC do in these assays?
S2 tox: inactive

Results for Cc1ccc(S(=O)(=O)c2nnn3c2nc(N2CCC(C(N)=O)CC2)c2cc(Cl)ccc23)cc1C ?
ATXN2 expr inh: inconclusive; A549 tox-1: inactive; Nrf2 block: inconclusive; TGFb inhibitor: inactive; HepG2 tox: inactive; S2 tox: inactive

How did C[C@H]1CCC[C@H](O)CCCCCc2cc(O)cc(O)c2C(=O)O1 do in these assays?
ATXN2 expr inh: inconclusive; A549 tox-1: inactive; Nrf2 block: inactive; TGFb inhibitor: inconclusive; HepG2 tox: inactive; S2 tox: inactive

What do the screens show for `C[C@]12CC[C@H](O)C[C@H]1CC[C@@H]1[C@@H]2C[C@@H](O)[C@]2(C)[C@@H](C3=CC(=O)OC3)CC[C@]12O`?
ATXN2 expr inh: inconclusive; A549 tox-1: inconclusive; Nrf2 block: 0.461µM; TGFb inhibitor: 10µM; HepG2 tox: inactive; S2 tox: inconclusive; FLuc enzyme inh: inactive; A549 tox-2: inconclusive; Nrf2 ARE inh: 0.461µM

Results for COc1ccc(NC(=O)CSc2nc(-c3ccco3)cc(C(F)(F)F)n2)cc1OC ?
A549 tox-1: inactive; Nrf2 block: 1.6µM; TGFb inhibitor: inconclusive; HepG2 tox: inactive; FLuc enzyme inh: inactive; A549 tox-2: inactive; Nrf2 ARE inh: 2.3µM

Results for COc1cc2nc(CN3CC=C(c4ccccc4)CC3)[nH]c(=O)c2cc1OC ?
ATXN2 expr inh: 1µM; A549 tox-1: inconclusive; Nrf2 block: 2.3µM; TGFb inhibitor: inconclusive; HepG2 tox: inactive; S2 tox: inactive; FLuc enzyme inh: inactive; A549 tox-2: inconclusive

Results for O=C(COc1ccc(Br)cc1)Nc1ccc(Cl)cc1C(=O)c1ccccc1 ?
A549 tox-1: inactive; Nrf2 block: inactive; TGFb inhibitor: inactive; HepG2 tox: inactive

How did CC(=O)NC1CCSC1=O (stereo unspecified) do in these assays?
ATXN2 expr inh: inactive; S2 tox: inactive

How did COC(=O)C1=C(c2ccc(-c3ccccc3)c(F)c2)C[C@@H]2CC[C@H]1N2C(=O)N1CCC(O)CC1 do in these assays?
ATXN2 expr inh: inconclusive; A549 tox-1: inactive; Nrf2 block: inconclusive; TGFb inhibitor: inactive; HepG2 tox: inactive; S2 tox: inconclusive

What do the screens show for `O=C(CCCCCCCCCCC(=O)NCc1cccnc1)NCc1cccnc1`?
ATXN2 expr inh: inactive; A549 tox-1: inactive; Nrf2 block: inconclusive; TGFb inhibitor: inactive; HepG2 tox: inactive; S2 tox: inactive; FLuc enzyme inh: inactive; A549 tox-2: inactive; Nrf2 ARE inh: inconclusive

Results for Nc1c(C(=O)Nc2ccc(OC(F)(F)F)cc2)sc2nc3c(cc12)N1CCC3CC1 ?
A549 tox-1: inactive; Nrf2 block: 6.51µM; TGFb inhibitor: inactive; HepG2 tox: inactive; FLuc enzyme inh: inactive; A549 tox-2: inactive

What do the screens show for `O=C(O)C(=O)c1cn(Cc2ccccc2)c2ccc(-c3ccc(OC(F)(F)F)cc3)cc12`?
ATXN2 expr inh: inactive

What do the screens show for `c1ccc2c(c1)[IH]c1ccccc1-2`?
ATXN2 expr inh: 7.9µM; A549 tox-1: 9.2µM; Nrf2 block: 0.23µM; TGFb inhibitor: 4.5µM; HepG2 tox: inactive; S2 tox: inconclusive; FLuc enzyme inh: inactive; A549 tox-2: inactive; Nrf2 ARE inh: inconclusive

What do the screens show for `O=C1c2ccccc2C(=O)c2ccccc21`?
ATXN2 expr inh: inactive; S2 tox: inactive

How did CC(C)(C)n1nnnc1C(c1ccccc1)N1CCC2(CC1)C(=O)NCN2c1ccccc1 (stereo unspecified) do in these assays?
ATXN2 expr inh: inactive; TGFb inhibitor: inactive; HepG2 tox: inactive; S2 tox: inconclusive

What do the screens show for `CC12CC[C@H]3[C@@H](CCC4(O)C[C@H](O)CCC34/C=N/NC(=O)c3ccccc3[N+](=O)[O-])C1(O)CCC2C1=CC(=O)OC1` (stereo partly specified)?
ATXN2 expr inh: inconclusive; A549 tox-1: inconclusive; Nrf2 block: 4.61µM; TGFb inhibitor: inactive; HepG2 tox: inactive; S2 tox: inconclusive; FLuc enzyme inh: inactive; A549 tox-2: inconclusive; Nrf2 ARE inh: 7.31µM

How did CC(C)(C)OC(=O)NCc1ccc(CNC(=O)c2nc[nH]c2C(=O)NCc2ccc(CNC(=O)OC(C)(C)C)cc2)cc1 do in these assays?
ATXN2 expr inh: inactive; A549 tox-1: inactive; Nrf2 block: 6.5µM; TGFb inhibitor: inactive; HepG2 tox: inactive; S2 tox: inactive; FLuc enzyme inh: inactive; A549 tox-2: inactive; Nrf2 ARE inh: 13µM

How did CCCCCn1c(=O)c(C(=O)Nc2nc3ccccc3[nH]2)c(O)c2ccccc21 do in these assays?
ATXN2 expr inh: inactive; A549 tox-1: inconclusive; Nrf2 block: 2.6µM; TGFb inhibitor: inactive; HepG2 tox: inactive; S2 tox: inactive; FLuc enzyme inh: inactive; A549 tox-2: inconclusive; Nrf2 ARE inh: 6.5µM

Results for C[C@]12CCC3C(C(=O)C[C@H]4C[C@@H](O)CC[C@]34C)C1CCC2=O (stereo partly specified) ?
ATXN2 expr inh: inactive; A549 tox-1: inactive; Nrf2 block: inactive; TGFb inhibitor: inactive; HepG2 tox: inactive; S2 tox: inactive

What do the screens show for `CCCCC[C@H]1CCCCC[C@H](O)C[C@H](O)[C@@H](O)/C=C/C(=O)O1`?
ATXN2 expr inh: inactive; S2 tox: inactive
